Measured values published in article PMC4552634, “A New Set of Chemical Starting Points with Plasmodium falciparum Transmission-Blocking Potential for Antimalarial Drug Discovery” (PLoS ONE, 2015).
Out of some 13,000 compounds screened, about 3,200 (25%) showed an effect of 50% or more. The list shows a part of the results.

Each compound was assayed on P. falciparum stage V gametocytes. Settings: 48 h, 5 µM; inhibitor.
Design: BacTiter-Glo ATP luminescence viability of purified stage V gametocytes in 384-well plates, per cent inhibition versus DMSO

SMILES	% Inhibition
CCCCCCCCCCN1C(=O)C2C(CCCCNC(C)=O)NC3(C(=O)N(Cc4ccc(C(C)(C)C)cc4)c4ccccc43)C2C1=O (stereo not shown) [TCMDC-139772]	47.42%
O=C1C2=C(Nc3ccccc3SC2c2ccccc2)c2ccccc21 (stereo not shown) [TCMDC-123496]	22.47%
CCNc1cc(C(=O)N[C@@H](Cc2ccco2)[C@H](O)CNC2CCCCC2)cc(N2CCCCS2(=O)=O)c1 [TCMDC-135304]	34.63%
N=C1C=C(N)C(=O)c2ccccc21 [TCMDC-141992]	106.9%
O=C(/C=C/c1ccccc1Cl)NC1CCC(CN2C3CCC2CC(c2c[nH]c4ccccc24)C3)CC1 (stereo not shown) [TCMDC-139931]	92.87%
CCNc1cc(C(=O)N[C@@H](Cc2ccccc2)[C@H](O)CNC(C)(C)c2cccc(OC)c2)cc(N2CCCC2=O)c1 [TCMDC-138895]	-11.4%
CC(C)(C)NCCN(Cc1ccc(-c2ccc(C(F)(F)F)cc2)cc1)C(=O)Cn1c(CCc2cccc(F)c2F)nc(=O)c2c1CCC2 [TCMDC-140979]	113.3%
CCN(CC)CCN(Cc1ccc(-c2ccc(C(F)(F)F)cc2)cc1)C(=O)Cn1c(CCc2ccc(F)c(F)c2)cc(=O)c2ccccc21 [TCMDC-141026]	39.3%
Fc1ccc2[nH]c(-c3ccc(-c4ccc(CN5CCC(CCN6CCCCC6)CC5)cc4)cc3)nc2c1 [TCMDC-133924]	105.4%
COc1cc(Br)ccc1N1CCN(CCCCNC(=O)c2ccc(NC(=O)c3ccc(Cl)cc3)cc2)CC1 [TCMDC-138257]	6.971%
N#Cc1ccc2c(c1)CCN(CCC1CCC(NC(=O)c3cc4cccc([N+](=O)[O-])c4[nH]3)CC1)C2 (stereo not shown) [TCMDC-139188]	23.84%
COc1ccc(-c2cnc3[nH]cc(-c4ccc(CCC(=O)O)cc4)c3c2)cn1 [TCMDC-136240]	35.75%
Fc1ccc2[nH]cc(CCNCc3ccc(-c4cccc(-c5nc6ccccc6[nH]5)c4)cc3)c2c1.O=C(O)C(F)(F)F [TCMDC-132573]	88.58%
CCOc1cc(C)c(C2CCN(CCCCNC(=O)c3ccc(NC(=O)c4ccc(Cl)cc4)cc3)CC2)cc1C [TCMDC-138282]	41.56%
Cc1cc(C=C(P(=O)(OC(C)C)OC(C)C)P(=O)(OC(C)C)OC(C)C)c2ccccc2c1O [TCMDC-138940]	80.96%
OC(CNc1ccnc(Nc2cccc(OCCCN3CCOCC3)c2)n1)c1ccccc1 (stereo not shown) [TCMDC-136465]	23.11%
CN1CCN(c2ccc(Nc3c(C(N)=O)cnc4cc(-c5ccoc5)ccc34)cc2C(F)(F)F)CC1.Cl [TCMDC-135443]	2.768%
Cc1nn(-c2cccc(C(F)(F)F)c2)c2sc(C(=O)NC3CCN(C(C)C)CC3)cc12 [TCMDC-125005]	65.55%
CCOC(=O)c1ccc(N(CCCN(CCCN(c2ccc(C(=O)OCC)cc2)S(=O)(=O)c2ccc(C)cc2)CCc2ccc(O)cc2)S(=O)(=O)c2ccc(C)cc2)cc1 [TCMDC-137351]	57.74%
CC(=O)Nc1ccc(C(=O)Nc2cccc(-c3ccc(-c4nc5ccc(F)cc5[nH]4)cc3)c2)cn1 [TCMDC-136826]	-35.51%
COc1ccc(-c2ccc(NC(=O)c3ccc(C#N)cc3)cc2)cc1CN1CCNCC1 [TCMDC-132516]	43.65%
CC(C)NCc1cccc(-c2cccc(-c3nc4ccccc4[nH]3)c2)c1 [TCMDC-132748]	37.6%

SMILES	% Inhibition
COc1nc(-n2ccc(=N)cc2)nc2ccccc12 [TCMDC-131303]	8.489%
Cc1cc(N2CCCCC2)nc2ccc(NC(=O)c3cncc(Br)c3)cc12 [TCMDC-124421]	17.06%
COCC(C)n1c(SC(C)C(=O)Nc2cc([N+](=O)[O-])ccc2Cl)nc2ccccc2c1=O (stereo not drawn) [TCMDC-123709]	-35.25%
CC(C)c1ccc(CN2CCC(NC(=O)c3ccc(-c4cccc(F)c4)s3)CC2)cc1 [TCMDC-134346]	-27.58%
O=C(Nc1ccc(-c2cncc(NCCCN3CCCC3)c2)cc1)c1ccccc1 [TCMDC-133799]	7.133%
CN1CCN(c2cc(-c3ccncc3)nc(-c3cccnc3)n2)CC1 [TCMDC-125596]	38.53%
O=C(NC1CCCCC1)N(Cc1ccc(-c2ccc(CNC3CCCC3)cc2)cc1)C1CCN(Cc2ccccc2)CC1 [TCMDC-140639]	105.2%
CCN1CCN(c2cc(C)c3cc(NC(=O)c4ccc(OC)c([N+](=O)[O-])c4)ccc3n2)CC1 [TCMDC-123599]	3.112%
Oc1cccc(C2CCCN(Cc3cccc4cc[nH]c34)C2)c1 (stereo not shown) [TCMDC-134419]	-7.919%
CCCC(=O)c1cnc2c(I)cccc2c1Nc1ccccc1C [TCMDC-138960]	-3.378%
COc1cc(N(Cc2ccc(F)cc2)C(=O)c2ccc(-c3ccccc3)cc2)ccc1OCCN1CCCC1 [TCMDC-140662]	28.65%
CC(C)(C)c1ccc(CN2CCC(CNC(=O)c3cc(-c4cccc(C(F)(F)F)c4)cs3)C2)cc1 (stereo not shown) [TCMDC-134442]	107%
O=C(NCc1ccccc1[S+]([O-])c1ccccc1CO)C(F)(F)F (stereo not shown) [TCMDC-137886]	0.169%
CC(C)(C)c1ccc(NC(=O)Nc2ccc(Cn3ncc(N4CCCNCC4)c(Cl)c3=O)cc2)cc1 [TCMDC-133314]	-23.28%
CC(NCCc1cccc(Cl)c1)C(O)c1ccc(OCCCCCCOc2ccc(C(O)C(C)NCCc3cccc(Cl)c3)cc2)cc1 (stereo not drawn) [TCMDC-139334]	98.69%
Brc1cc(Br)c2c(c1)C(NCCCNC1CCNc3c(Br)cc(Br)cc31)CCN2 (stereo not shown) [TCMDC-140067]	-3.983%
COc1cc(NC(=O)c2cc([N+](=O)[O-])ccc2NC(=O)CNC2CCCC(C)C2C)cc(OC)c1 (stereo not shown) [TCMDC-125300]	-31.14%
CC(C)(C)c1ccc(CN2CCC(CNC(=O)c3cc(-c4ccccc4)nc4ccccc34)CC2)cc1 [TCMDC-139154]	75.79%
COc1ccc2nc3cc(Cl)ccc3c(N)c2c1.Cl [TCMDC-125835]	124.4%
OCC(CO)(CO)NCc1ccc2c3c(cccc13)-c1ccccc1-2 [TCMDC-137877]	-8.777%
O=C1OC2(CN1CC1CCN(Cc3ccc(O)c(Cl)c3)CC1)c1ccccc1-c1ccccc12 [TCMDC-136071]	20.11%
